1 sequence from PMC7862700, “An all-to-all approach to the identification of sequence-specific readers for epigenetic DNA modifications on cytosine” can be followed below.

Common to all, as to assay: DAPPL (digital affinity profiling via proximity ligation, sequencing); 10 mM Tris-HCl pH 7.5, 50 mM NaCl, 1 mM DTT, 4% glycerol, room temperature, 30 min; GST-TFs on glutathione beads, 16-mer random dsDNA library, 0.1% formaldehyde crosslink after washing; high values mean tight binding
For one assay, the target named is T1, FEV (Homo sapiens, UniProt Q99581 1-238).
T1 sequence: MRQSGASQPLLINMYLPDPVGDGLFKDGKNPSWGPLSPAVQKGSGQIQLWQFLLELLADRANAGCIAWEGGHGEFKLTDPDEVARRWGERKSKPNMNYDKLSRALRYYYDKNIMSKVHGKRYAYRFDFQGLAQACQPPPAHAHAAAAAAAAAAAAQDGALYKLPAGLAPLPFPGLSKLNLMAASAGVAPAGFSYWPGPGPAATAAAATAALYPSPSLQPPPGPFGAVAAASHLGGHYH
The note with it: protein: recombinant; tags: N-terminal GST; dsDNA, one strand shown. Summed up: (§1)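 Human transcription factors were made in yeast as GST fusions, captured on glutathione beads and barcoded with DNA. With a tag-only sample included, the pool was incubated with 200 nmole of a random double-stranded 16-mer DNA library in Tris/NaCl/DTT/glycerol buffer at room temperature for 30 min, then crosslinked with 0.1% formaldehyde after washing, ligated by proximity, amplified and sequenced. For binding signal, each hexamer's read frequency for a factor is divided by its frequency for the tag-only sample.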

The target of another assay is ETV5 (Homo sapiens, UniProt P41161 1-510). The following applies: protein: recombinant; tags: N-terminal GST; dsDNA, one strand shown. Put shortly: as §1
Sequence of ETV5 (P41161 whole entry): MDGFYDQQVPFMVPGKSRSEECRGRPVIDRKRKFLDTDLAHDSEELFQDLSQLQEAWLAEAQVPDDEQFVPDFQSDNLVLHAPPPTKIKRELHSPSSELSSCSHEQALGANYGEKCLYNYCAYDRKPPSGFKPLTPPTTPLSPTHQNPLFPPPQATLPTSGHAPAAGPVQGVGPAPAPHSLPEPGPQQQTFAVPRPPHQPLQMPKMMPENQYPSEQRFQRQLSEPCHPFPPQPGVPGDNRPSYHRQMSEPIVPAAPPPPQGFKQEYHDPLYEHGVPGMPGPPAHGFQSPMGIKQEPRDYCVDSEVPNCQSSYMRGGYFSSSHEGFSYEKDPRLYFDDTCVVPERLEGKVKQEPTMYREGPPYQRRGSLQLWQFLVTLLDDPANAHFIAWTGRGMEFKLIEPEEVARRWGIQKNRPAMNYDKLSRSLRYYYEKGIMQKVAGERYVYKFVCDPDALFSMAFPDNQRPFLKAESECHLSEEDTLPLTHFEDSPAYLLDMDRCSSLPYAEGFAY
Another assay addresses HSF1 (Homo sapiens, UniProt Q00613 1-529). The note with it: protein: recombinant; tags: N-terminal GST; chain copies: 3; dsDNA, one strand shown. Put shortly:
as §1

For the next assay, the target named is T2, SPIC (Homo sapiens, UniProt Q8N5J4 1-248).
T2 sequence: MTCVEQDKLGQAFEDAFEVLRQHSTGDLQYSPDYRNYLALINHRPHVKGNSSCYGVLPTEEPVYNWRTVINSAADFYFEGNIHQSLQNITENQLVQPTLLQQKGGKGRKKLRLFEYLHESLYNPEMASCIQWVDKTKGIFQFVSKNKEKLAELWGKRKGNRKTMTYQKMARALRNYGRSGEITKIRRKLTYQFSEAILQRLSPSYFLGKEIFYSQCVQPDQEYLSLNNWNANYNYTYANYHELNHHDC
The note with it: protein: recombinant; tags: N-terminal GST; dsDNA, one strand shown. Summed up:
as §1

The next assay has as its target ELF4 (Homo sapiens, UniProt Q99607 1-663). The following applies: protein: recombinant; tags: N-terminal GST; dsDNA, one strand shown. Put shortly: as §1
The next assay addresses T3, ELK4 (Homo sapiens, UniProt P28324-2 1-405).
T3 sequence: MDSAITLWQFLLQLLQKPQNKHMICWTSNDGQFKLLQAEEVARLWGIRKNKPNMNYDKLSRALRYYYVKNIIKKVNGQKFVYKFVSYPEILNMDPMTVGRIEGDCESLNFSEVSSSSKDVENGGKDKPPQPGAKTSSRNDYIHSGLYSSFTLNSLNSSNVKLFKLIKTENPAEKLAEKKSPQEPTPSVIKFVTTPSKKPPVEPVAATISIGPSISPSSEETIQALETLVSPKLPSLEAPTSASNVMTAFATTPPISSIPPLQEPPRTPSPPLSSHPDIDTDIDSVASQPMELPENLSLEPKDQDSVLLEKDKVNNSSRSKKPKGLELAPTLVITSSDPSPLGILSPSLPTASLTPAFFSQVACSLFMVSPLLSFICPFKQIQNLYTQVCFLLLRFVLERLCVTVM
The following applies: protein: recombinant; tags: N-terminal GST; dsDNA, one strand shown. Summed up:
as §1

For the next assay, the target named is T4, ETV2 (Homo sapiens, UniProt O00321 1-342).
T4 sequence: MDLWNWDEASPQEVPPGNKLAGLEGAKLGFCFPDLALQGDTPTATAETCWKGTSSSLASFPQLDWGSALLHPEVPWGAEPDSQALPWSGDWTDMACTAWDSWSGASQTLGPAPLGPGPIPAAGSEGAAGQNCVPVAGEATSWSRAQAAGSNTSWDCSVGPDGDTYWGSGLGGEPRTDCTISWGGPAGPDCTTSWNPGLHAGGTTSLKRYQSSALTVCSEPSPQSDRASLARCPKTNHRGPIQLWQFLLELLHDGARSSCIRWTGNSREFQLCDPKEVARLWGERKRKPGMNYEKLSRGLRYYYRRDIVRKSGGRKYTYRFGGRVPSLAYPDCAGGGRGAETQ
The following applies: protein: recombinant; tags: N-terminal GST; dsDNA, one strand shown. Put shortly:
as §1

The next assay concerns the target T5, ELF3 (Homo sapiens, UniProt P78545 1-371).
T5 sequence: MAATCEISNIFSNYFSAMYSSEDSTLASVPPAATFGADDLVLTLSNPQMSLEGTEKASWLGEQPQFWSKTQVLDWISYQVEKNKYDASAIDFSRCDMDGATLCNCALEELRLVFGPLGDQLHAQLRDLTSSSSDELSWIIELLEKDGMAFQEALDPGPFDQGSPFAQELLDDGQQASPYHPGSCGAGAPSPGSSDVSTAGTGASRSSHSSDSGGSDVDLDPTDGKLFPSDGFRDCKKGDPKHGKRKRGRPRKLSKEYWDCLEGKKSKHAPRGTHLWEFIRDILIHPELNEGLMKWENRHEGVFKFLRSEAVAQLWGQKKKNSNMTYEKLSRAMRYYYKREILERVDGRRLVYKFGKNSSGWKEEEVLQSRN
The note with it: protein: recombinant; tags: N-terminal GST; dsDNA, one strand shown. Put shortly:
as §1

For another assay, the target named is CRX (Homo sapiens, UniProt O43186 1-299). The following applies: protein: recombinant; tags: N-terminal GST; dsDNA, one strand shown. Put shortly:
as §1

The target in the next assay is ETV1 (Homo sapiens, UniProt P50549 1-477). The note with it: protein: recombinant; tags: N-terminal GST; dsDNA, one strand shown. Put shortly: as §1
Sequence of ETV1 (P50549 whole entry): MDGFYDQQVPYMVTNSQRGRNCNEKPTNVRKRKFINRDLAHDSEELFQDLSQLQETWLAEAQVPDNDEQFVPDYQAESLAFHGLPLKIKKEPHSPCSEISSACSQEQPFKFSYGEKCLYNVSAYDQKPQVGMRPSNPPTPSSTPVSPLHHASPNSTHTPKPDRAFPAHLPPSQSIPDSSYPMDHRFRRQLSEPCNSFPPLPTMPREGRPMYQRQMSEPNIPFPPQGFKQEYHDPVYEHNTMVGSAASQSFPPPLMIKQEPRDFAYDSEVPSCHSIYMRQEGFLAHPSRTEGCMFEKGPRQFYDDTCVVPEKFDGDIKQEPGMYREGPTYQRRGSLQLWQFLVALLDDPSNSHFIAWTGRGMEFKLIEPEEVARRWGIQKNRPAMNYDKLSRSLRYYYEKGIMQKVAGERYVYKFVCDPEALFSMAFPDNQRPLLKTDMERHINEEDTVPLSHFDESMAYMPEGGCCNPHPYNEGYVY
The target of a further assay is T6, ERF (Homo sapiens, UniProt P50548 1-548).
T6 sequence: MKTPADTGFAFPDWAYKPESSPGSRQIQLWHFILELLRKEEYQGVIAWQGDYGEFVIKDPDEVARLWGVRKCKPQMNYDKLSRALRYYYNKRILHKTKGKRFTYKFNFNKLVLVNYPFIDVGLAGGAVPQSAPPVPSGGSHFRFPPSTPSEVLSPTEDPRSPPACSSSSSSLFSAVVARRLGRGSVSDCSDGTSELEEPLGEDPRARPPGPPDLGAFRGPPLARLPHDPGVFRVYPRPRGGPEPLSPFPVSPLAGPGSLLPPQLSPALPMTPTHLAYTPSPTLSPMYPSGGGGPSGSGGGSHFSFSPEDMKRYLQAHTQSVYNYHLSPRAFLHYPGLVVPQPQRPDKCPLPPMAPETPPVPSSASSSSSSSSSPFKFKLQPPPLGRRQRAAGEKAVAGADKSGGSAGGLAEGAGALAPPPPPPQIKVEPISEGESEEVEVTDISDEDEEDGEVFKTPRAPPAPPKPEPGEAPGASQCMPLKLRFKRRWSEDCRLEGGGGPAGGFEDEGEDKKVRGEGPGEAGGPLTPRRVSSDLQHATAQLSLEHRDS
The following applies: protein: recombinant; tags: N-terminal GST; dsDNA, one strand shown. Put shortly: as §1

Another assay has as its target T7, ETV3L (Homo sapiens, UniProt Q6ZN32 1-361).
T7 sequence: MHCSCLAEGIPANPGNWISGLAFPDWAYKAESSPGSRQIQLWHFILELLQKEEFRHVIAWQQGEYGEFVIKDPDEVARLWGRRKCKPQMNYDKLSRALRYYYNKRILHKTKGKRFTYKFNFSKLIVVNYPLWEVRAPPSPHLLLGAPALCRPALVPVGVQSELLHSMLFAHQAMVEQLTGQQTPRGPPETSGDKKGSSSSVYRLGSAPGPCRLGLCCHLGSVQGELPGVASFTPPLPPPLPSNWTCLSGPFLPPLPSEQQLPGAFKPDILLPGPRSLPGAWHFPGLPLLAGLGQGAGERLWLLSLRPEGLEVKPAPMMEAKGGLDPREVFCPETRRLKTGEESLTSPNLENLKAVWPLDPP
The following applies: protein: recombinant; tags: N-terminal GST; dsDNA, one strand shown. Put shortly:
as §1

Another assay addresses T8, ETS2 (Homo sapiens, UniProt P15036 1-469).
T8 sequence: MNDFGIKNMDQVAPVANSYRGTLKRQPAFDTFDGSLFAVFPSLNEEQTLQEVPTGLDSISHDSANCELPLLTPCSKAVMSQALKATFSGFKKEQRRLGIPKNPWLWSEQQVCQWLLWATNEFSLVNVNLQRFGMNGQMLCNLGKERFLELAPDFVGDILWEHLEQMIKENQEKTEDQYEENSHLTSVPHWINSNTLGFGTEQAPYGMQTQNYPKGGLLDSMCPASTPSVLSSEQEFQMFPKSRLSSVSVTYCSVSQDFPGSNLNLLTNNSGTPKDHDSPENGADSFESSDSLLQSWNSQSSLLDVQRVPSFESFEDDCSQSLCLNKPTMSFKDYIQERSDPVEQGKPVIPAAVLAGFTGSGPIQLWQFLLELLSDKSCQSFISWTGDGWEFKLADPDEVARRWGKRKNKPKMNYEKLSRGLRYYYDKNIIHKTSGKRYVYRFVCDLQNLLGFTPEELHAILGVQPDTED
The note with it: protein: recombinant; tags: N-terminal GST; dsDNA, one strand shown. Summed up: as §1

The next assay addresses T9, SPDEF (Homo sapiens, UniProt O95238 1-335).
T9 sequence: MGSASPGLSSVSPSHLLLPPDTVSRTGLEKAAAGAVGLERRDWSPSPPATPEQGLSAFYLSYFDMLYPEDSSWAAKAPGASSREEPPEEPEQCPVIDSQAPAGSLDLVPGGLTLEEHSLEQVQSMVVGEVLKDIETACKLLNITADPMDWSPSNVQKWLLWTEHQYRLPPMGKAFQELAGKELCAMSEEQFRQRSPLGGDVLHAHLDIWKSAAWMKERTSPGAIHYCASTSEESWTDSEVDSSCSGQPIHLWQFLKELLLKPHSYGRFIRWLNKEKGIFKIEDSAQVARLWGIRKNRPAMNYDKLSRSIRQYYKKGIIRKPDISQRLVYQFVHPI
The following applies: protein: recombinant; tags: N-terminal GST; dsDNA, one strand shown. Put shortly:
as §1

The target of the next assay is T10, ETV7 (Homo sapiens, UniProt Q9Y603 1-341).
T10 sequence: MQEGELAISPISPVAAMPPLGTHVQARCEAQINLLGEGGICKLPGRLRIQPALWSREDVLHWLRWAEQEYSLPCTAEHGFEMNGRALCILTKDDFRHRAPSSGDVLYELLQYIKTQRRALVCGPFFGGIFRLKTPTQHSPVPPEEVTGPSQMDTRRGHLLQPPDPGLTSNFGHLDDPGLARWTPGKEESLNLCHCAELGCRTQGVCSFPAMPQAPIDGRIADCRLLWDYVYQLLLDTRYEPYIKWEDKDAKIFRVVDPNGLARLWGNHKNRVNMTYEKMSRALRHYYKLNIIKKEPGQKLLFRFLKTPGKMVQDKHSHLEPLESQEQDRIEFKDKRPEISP
The note with it: protein: recombinant; tags: N-terminal GST; dsDNA, one strand shown. Put shortly:
as §1

Another assay concerns the target T11, ELF5 (Homo sapiens, UniProt Q9UKW6-2 1-255).
T11 sequence: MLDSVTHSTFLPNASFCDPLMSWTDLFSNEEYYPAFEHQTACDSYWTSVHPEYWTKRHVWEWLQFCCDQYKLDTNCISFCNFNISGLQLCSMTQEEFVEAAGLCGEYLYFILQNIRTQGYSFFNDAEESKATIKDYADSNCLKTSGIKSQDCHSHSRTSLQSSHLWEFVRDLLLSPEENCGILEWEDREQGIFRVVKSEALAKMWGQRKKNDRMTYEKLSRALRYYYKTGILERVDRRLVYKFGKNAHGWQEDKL
The following applies: protein: recombinant; tags: N-terminal GST; dsDNA, one strand shown. Put shortly:
as §1

The target of another assay is T12, ETV3 (Homo sapiens, UniProt P41162-2 1-143).
T12 sequence: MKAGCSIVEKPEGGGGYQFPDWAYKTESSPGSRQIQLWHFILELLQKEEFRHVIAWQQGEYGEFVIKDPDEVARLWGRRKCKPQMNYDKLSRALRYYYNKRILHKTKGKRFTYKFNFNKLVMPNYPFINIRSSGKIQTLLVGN
The following applies: protein: recombinant; tags: N-terminal GST; dsDNA, one strand shown. Put shortly:
as §1

For another assay, the target named is ETV6 (Homo sapiens, UniProt P41212 1-452). The note with it: protein: recombinant; tags: N-terminal GST; dsDNA, one strand shown. Put shortly:
as §1

Sequence of ELF4 (Q99607 whole entry): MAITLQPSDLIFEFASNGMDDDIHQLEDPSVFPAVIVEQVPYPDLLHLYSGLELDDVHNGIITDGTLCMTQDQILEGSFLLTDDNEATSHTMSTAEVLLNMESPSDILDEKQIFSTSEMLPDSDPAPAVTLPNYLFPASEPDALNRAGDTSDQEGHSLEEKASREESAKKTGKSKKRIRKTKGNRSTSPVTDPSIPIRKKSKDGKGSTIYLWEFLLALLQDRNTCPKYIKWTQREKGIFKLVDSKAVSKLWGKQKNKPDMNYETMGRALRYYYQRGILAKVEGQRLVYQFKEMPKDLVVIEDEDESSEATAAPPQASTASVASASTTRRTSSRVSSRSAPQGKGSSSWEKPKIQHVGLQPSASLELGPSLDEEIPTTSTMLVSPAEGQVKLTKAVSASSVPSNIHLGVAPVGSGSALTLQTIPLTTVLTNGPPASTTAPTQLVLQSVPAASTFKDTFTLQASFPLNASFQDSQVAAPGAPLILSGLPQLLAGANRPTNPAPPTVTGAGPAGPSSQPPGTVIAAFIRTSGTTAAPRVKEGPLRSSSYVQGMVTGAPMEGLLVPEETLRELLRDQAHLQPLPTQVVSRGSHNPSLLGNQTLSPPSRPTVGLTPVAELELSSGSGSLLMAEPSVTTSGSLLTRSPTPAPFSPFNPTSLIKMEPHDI
Sequence of CRX (O43186 whole entry): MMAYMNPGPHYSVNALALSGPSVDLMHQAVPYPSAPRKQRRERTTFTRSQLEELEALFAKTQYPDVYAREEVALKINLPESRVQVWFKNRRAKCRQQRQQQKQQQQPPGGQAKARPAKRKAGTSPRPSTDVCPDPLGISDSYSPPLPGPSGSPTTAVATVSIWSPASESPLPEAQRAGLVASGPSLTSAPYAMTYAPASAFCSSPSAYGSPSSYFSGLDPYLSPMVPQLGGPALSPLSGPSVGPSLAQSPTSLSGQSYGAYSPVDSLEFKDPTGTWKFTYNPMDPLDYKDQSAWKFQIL
Sequence of ETV6 (P41212 whole entry): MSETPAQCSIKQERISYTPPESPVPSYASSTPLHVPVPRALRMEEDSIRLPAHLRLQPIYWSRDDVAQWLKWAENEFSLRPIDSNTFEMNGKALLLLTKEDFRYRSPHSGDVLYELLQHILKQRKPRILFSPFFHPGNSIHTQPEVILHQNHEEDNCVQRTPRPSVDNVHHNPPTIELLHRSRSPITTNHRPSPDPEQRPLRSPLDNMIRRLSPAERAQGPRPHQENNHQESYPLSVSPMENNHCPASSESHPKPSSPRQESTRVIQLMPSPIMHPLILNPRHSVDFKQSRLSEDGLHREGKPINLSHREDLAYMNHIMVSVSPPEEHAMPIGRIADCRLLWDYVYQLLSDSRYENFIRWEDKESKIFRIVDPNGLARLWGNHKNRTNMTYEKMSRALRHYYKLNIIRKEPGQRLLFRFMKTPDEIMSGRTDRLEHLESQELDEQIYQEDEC
Sequence of HSF1 (Q00613 whole entry): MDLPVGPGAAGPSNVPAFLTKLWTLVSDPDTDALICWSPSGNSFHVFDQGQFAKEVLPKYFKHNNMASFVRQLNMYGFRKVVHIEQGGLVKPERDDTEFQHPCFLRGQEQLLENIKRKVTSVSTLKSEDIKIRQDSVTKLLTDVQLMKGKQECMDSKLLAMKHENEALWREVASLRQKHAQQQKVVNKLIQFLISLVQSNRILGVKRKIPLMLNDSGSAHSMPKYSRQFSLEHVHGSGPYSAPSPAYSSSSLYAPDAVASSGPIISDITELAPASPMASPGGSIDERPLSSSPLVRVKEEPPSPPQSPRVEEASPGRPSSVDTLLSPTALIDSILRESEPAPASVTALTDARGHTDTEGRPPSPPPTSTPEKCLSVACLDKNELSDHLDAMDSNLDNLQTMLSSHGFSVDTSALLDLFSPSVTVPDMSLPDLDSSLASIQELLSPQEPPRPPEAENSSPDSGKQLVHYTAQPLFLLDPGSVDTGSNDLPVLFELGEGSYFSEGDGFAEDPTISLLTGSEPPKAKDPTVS

For GCCTTC, the binding signal was 1.57 fold enrichment (6-mer frequency, TF over GST control) with FEV; 1.56 fold enrichment (6-mer frequency, TF over GST control) with ETV5; 1.49 fold enrichment (6-mer frequency, TF over GST control) with HSF1; 1.71 fold enrichment (6-mer frequency, TF over GST control) with SPIC; 1.6 fold enrichment (6-mer frequency, TF over GST control) with ELF4; 1.64 fold enrichment (6-mer frequency, TF over GST control) with ELK4. The binding signal with ETV2 is 1.63 fold enrichment (6-mer frequency, TF over GST control); with ELF3, 1.41 fold enrichment (6-mer frequency, TF over GST control); with CRX, 1.2 fold enrichment (6-mer frequency, TF over GST control); in the assay with ETV1, 1.66 fold enrichment (6-mer frequency, TF over GST control); with ERF, 1.47 fold enrichment (6-mer frequency, TF over GST control); with ETV3L, 1.45 fold enrichment (6-mer frequency, TF over GST control). The binding signal with ETS2 was 1.44 fold enrichment (6-mer frequency, TF over GST control); with SPDEF, 1.47 fold enrichment (6-mer frequency, TF over GST control); in the assay with ETV7, 1.47 fold enrichment (6-mer frequency, TF over GST control); in the assay with ELF5, 1.67 fold enrichment (6-mer frequency, TF over GST control); with ETV3, 1.63 fold enrichment (6-mer frequency, TF over GST control); in the assay with ETV6 it was 1.47 fold enrichment (6-mer frequency, TF over GST control).
